Laboratory results taken from PubChem BioAssay (NCATS).
Results filed as inconclusive are left out. Activity calls are given as the source filed them. Calls come from the whole dose curve; as a rule, active = well fitted curve in the direction sought with a large enough effect; inconclusive = small, poorly fitted or top-dose-only effect, or another doubt; inactive = no such curve, though single readings can be large; an effect the other way counts as inactive or inconclusive. Residues, ends and D or L forms follow the SMILES beside them. *: point of attachment. Cbz = O=C(OCc1ccccc1)*

Columns and labels:
[1] = molecular target: Arylsulfatase A (Homo sapiens) (UniProt P15289); assay: qHTS screen for enhancers of Arylsulfatase A (ASA1): LOPAC Validation Assay (AID 720538)
In short: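 Enhancer assay in patient-derived MLD fibroblasts carrying ASA-I179S: 48 h compound exposure at 37 C, then 14 h room-temperature pNCS turnover (0.5 mM final) in lysis buffer. Read by fluorescence at 525/598 nm after NaOH stop.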

[2] = qHTS for compounds that reverse cellular toxicity of Amyloid beta (A-beta) peptide in yeast: LOPAC Validation Assay (AID 720559);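 note: plate controls were DMSO for no effect and equimolar ferric chloride plus clioquinol rescue for full effect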
In short: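 Rescue of A-beta toxicity was scored as yeast growth by 600 nm absorbance after 48 hr at 30 C with compound. Normalization used DMSO (negative) and equimolar ferric chloride plus clioquinol (positive).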

[3] = qHTS for Activators of Parkin Expression: LOPAC Validation Assay (NLuc Reporter) (AID 720572;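 note: 0% = DMSO and 100% = positive control compound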)
In short: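 Neuronal line stably carrying a FLuc/NLuc coincidence reporter under the Parkin promoter, seeded 24 h, then dosed in 7-point series for 24 h at 37 C. NLuc luminescence read after FLuc; normalized to DMSO and positive control (100%).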

[4] = qHTS for Activators of Parkin Expression: LOPAC Validation Assay (FLuc Reporter) (AID 720573;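 note: 0% = DMSO and 100% = positive control compounds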)
In short: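 FLuc signal from Parkin-promoter coincidence reporter neuronal cells, normalized to DMSO and positive control (100%). Cells (1,500/well) pre-incubated 24 h, then exposed to LOPAC compounds in 7-point dose response for 24 h at 37 C, 5% CO2.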

[5] = molecular target: T1, Hexokinase-4 (Homo sapiens) + Glucokinase regulatory protein (Homo sapiens) (UniProt P35557+Q14397); assay: qHTS assay for inhibitors of recombinant human GCK-GKRP interaction: Diaphorase-coupled assay (AID 743205)
In short: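 A kinetic fluorescence read (Ex 525/Em 590 nm, every minute for 30 minutes) tracked resorufin from a G6PDH-diaphorase coupled GCK reaction. It contained 10 nM GST-GCK, 10 nM FLAG-GKRP, 5 mM glucose, 0.4 mM ATP in Hepes pH 7.6. Normalized to with/without-enzyme DMSO controls.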

[6] = molecular target: T1, Hexokinase-4 (Homo sapiens) + Glucokinase regulatory protein (Homo sapiens); assay: qHTS assay for inhibitors of recombinant human GCK-GKRP interaction: ADP-Glo assay (AID 743206);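 note: plate controls were DMSO plus enzyme for no effect and no enzyme for full effect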
In short: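 GST-GCK and FLAG-GKRP (15 nM each in the dispensed mix, with 2 uM S6P) react with 0.4 mM ATP and 5 mM glucose (final) in Hepes pH 7.6 for 60 min at room temperature. ADP is measured by ADP-Glo luminescence.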

[7] = qHTS Assay for Identifying Gametocytocidal Compounds (AID 743244);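 note: % is set by controls: 0 for no effect and ±100 for the full control effect; actives lower the fluorescent signal which means gametocytes are killed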; details: P. falciparum 3D7 stage III-V gametocytes, alamarBlue, 72 h; max response: stronger effect = lower value
In short: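 Late gametocytes (III–V), P. falciparum 3D7; 72 h drug, then 24 h alamarBlue; resazurin reduction read by fluorescence.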

[8] = molecular target: T1, Hexokinase-4 (Homo sapiens) + Glucokinase regulatory protein (Homo sapiens); assay: qHTS assay for inhibitors of recombinant human GCK-GKRP interaction: HTRF assay (AID 743207);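 note: 0% = DMSO with GCK present and -100% = DMSO wells lacking GCK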
In short: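 After 60 min equilibration at room temperature with anti-FLAG XL665 and anti-GST antibodies, FRET ratio (665/615 nm, excitation 320 nm) was read. Proteins: GST-GCK and FLAG-GKRP, each 5 nM, plus 2 uM S6P, pH 7.1 buffer; GCK-free wells define minimum signal.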

Arylsulfatase A (Homo sapiens), sequence (P15289 whole entry, looked up): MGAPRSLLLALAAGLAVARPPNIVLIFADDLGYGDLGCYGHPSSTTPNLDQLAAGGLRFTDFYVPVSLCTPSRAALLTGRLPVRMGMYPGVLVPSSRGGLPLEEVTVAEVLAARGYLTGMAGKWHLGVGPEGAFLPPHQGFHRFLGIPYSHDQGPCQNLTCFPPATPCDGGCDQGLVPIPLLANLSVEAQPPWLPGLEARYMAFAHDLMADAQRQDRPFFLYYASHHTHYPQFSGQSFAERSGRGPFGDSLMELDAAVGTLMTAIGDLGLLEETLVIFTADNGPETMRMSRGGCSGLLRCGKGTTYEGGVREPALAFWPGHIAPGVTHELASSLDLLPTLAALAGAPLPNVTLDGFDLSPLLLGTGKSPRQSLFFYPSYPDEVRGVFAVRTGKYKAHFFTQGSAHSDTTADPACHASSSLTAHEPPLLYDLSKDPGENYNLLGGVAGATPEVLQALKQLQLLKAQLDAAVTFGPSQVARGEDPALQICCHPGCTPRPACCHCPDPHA
T1 sequence (P35557 whole entry, looked up): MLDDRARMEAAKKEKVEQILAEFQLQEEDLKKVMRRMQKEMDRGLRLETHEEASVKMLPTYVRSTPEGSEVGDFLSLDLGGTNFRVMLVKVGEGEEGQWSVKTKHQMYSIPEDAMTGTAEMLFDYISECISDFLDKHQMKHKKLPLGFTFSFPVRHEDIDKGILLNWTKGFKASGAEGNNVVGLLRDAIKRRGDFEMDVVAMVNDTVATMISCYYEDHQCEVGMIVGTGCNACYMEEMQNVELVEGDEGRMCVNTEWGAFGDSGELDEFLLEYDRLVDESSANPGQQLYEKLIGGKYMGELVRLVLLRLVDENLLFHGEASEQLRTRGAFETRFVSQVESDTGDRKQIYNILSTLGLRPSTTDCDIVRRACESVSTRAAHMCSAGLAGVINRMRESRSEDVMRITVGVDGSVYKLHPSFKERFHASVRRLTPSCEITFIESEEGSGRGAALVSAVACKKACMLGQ
T1 sequence (Q14397 whole entry, looked up): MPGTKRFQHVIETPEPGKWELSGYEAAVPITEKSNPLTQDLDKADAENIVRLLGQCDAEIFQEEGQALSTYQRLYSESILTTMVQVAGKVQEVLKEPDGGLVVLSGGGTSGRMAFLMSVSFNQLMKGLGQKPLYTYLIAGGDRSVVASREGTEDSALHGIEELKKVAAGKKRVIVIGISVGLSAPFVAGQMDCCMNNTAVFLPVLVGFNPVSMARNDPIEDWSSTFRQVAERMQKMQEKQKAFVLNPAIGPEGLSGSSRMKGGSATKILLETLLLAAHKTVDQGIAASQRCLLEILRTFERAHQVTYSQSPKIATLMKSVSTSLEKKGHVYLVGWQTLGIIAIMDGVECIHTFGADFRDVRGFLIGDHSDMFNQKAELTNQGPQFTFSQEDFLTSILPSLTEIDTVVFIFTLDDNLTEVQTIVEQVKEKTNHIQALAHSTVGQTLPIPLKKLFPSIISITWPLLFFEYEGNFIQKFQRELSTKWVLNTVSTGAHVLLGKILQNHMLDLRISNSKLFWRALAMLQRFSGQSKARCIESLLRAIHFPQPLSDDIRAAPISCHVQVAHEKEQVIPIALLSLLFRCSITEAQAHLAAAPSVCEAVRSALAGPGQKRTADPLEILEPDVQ

O=C(O)C1=CCNCC1
inactive: Potency [1] | outcome [2] | Potency [3] | Potency [4] | Potency [5] | Potency [6] | max response [7] 2.03%

CC(N)=NCCCC[C@@H](N)C(=O)O
inactive: Potency [1] | outcome [2] | Potency [3] | Potency [4] | Potency [5] | Potency [6] | Potency [8] | max response [7] 25.1%

CCCn1c(=O)c(C)cn2nc(N)nc12
inactive: Potency [1] | outcome [2] | Potency [3] | Potency [4] | Potency [5] | Potency [6] | Potency [8] | max response [7] -2.34%

O=C(O)C1=CCCN(CCON=C(c2ccccc2)c2ccccc2)C1
inactive: Potency [1] | outcome [2] | Potency [3] | Potency [4] | Potency [5] | Potency [6] | max response [7] -12.8%

CC(C)[C@H](NC(=O)OCc1ccccc1)C(=O)N[C@H](C=O)Cc1ccccc1 (Cbz-Val-Phe-aldehyde)
inactive: Potency [1] | outcome [2] | Potency [3] | Potency [4] | Potency [5] | Potency [6] | Potency [8] | max response [7] 7.9%

O=C(O)c1cc2cc(F)ccc2[nH]1
inactive: Potency [1] | outcome [2] | Potency [3] | Potency [4] | Potency [5] | Potency [6] | max response [7] 5.51%

CC#CCOC(=O)c1c(C)nc2sc3c(c2c1N)CCC(O)C3 (configuration not stated)
inactive: Potency [1] | outcome [2] | Potency [3] | Potency [4] | Potency [5] | Potency [6] | max response [7] -7.3%

CCC1(O)CC2CN(CCc3c([nH]c4ccccc34)[C@@](C(=O)OC)(c3cc4c(cc3OC)N(C)C3[C@]45CCN4CC=C[C@@](CC)([C@@H](OC(C)=O)[C@]3(O)C(=O)OC)[C@H]45)C2)C1 (some centres not stated)
inactive: Potency [1] | outcome [2] | Potency [4] | Potency [5] | Potency [6] | Potency [8]

COc1ccccc1N1CCN(CCCNc2c(C)c(=O)n(C)c(=O)n2C)CC1
inactive: Potency [1] | outcome [2] | Potency [4] | Potency [5] | Potency [6] | Potency [8] | max response [7] -1.96%

C=CC1(C)CC(=O)C2(O)C(C)(O1)C(OC(C)=O)C(O)C1C(C)(C)CCC(O)C12C (configuration not stated)
inactive: Potency [1] | outcome [2] | Potency [4] | Potency [5] | Potency [6] | Potency [8] | max response [7] 15.4%

OC[C@H]1NC[C@@H](O)[C@@H]1O
inactive: Potency [1] | outcome [2] | Potency [4] | Potency [5] | Potency [6] | Potency [8] | max response [7] 20.9%

N#CC(=C(\N)Sc1ccccc1N)/C(C#N)=C(/N)Sc1ccccc1N
inactive: Potency [1] | outcome [2] | Potency [4] | Potency [5] | Potency [6] | Potency [8] | max response [7] 14.1%

CSc1nc(N)c2ncn([C@@H]3O[C@H](COP(=O)(O)OP(=O)(O)O)C(O)[C@H]3O)c2n1 (some centres not stated)
inactive: Potency [1] | outcome [2] | Potency [4] | Potency [5] | Potency [6] | max response [7] 18.1%
